Values joined by “and” are separate entries in the source; they are usually repeats but may differ in a detail not shown here. Equal entries are not always repeated. Records with an inconclusive call do not appear. Some compounds were tested as several samples or in several runs, with calls that do not always agree. Active and inactive are the calls of the source. Unless noted, the call rests on the fitted dose curve; in most records, active means well fitted curve in the direction sought with a large enough effect in the repeat runs; inconclusive means weak or mixed curves; inactive means no such curve, though single readings can be large; an effect the other way counts as inactive or inconclusive.

Here are results for 9 compounds from PubChem BioAssay (Tox21).

Assay [1] is described as follows: qHTS assay to identify small molecule agonists of the vitamin D receptor (VDR) signaling pathway - cell viability counter screen (AID 743224). Further: nearly all actives have a fitted effect of over 50% in size. Further: potency means the concentration at half of the fitted maximal effect. The gist of the method: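 Plated VDR-bla cells (4 h, 37C) received compound, incubated 16 h, then LiveBLAzer substrate 2 h RT; CellTiter-Glo added afterwards, luminescence read at 30 min.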
(In qHTS, concentration-response curves come from the screen itself.)

Assay [2] can be described thus: qHTS assay to identify small molecule antagonists of the vitamin D receptor (VDR) signaling pathway - cell viability counter screen (AID 743225). Further: nearly all actives have a fitted effect of over 50% in size. Further: potency means the concentration at half of the fitted maximal effect. Put shortly:
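Cells (VDR-UAS-bla HEK 293T) are plated, rested 4 h at 37C, dosed with compound and 3 nM final 1-alpha,25-dihydroxy vitamin D3, and incubated 16 h. Viability is taken from CellTiter-Glo luminescence in the reporter wells.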

A short description of assay [3]: qHTS assay to identify small molecule agonists of the NFkB signaling pathway (AID 1159509; active means well fitted curve in the direction sought with a large enough effect in the signal ratio in the repeat runs, not every such curve was filed as active; the % refers to the signal ratio). Put shortly: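 After overnight attachment, reporter cells received test compounds, DMSO or positive controls and were incubated 5 hr at 37 C. FRET substrate was then added for 1.5 hr at room temperature before dual-emission fluorescence reading.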
Assay [4] in a line: qHTS assay to identify small molecule agonists of the NFkB signaling pathway - cell viability counter screen (AID 1159515; calls by dose curve; further: nearly all actives have a fitted effect of over 55% in size; further: potency means the concentration at half of the fitted maximal effect). Put shortly:
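Using the same wells as the NFkB reporter read, ME-180 NFkB-bla cells given compounds for 5 hr were assessed for viability via CellTiter-Glo, with luminescence taken after a 30 min room-temperature incubation.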

A short description of assay [5]: qHTS assay to identify small molecule agonists of the endoplasmic reticulum stress response signaling pathway (AID 1159516; active means well fitted activation curve with a large enough effect in the signal ratio in the repeat runs, not every such curve was filed as active; the % refers to the signal ratio). The gist of the method:
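An ESRE-bla HeLa cell assay: compounds were pin-transferred from DMSO onto overnight-plated cells and left 5 hr at 37 C. Substrate was then loaded for 2 hr at room temperature before reading fluorescence at 460 nm and 530 nm.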

Assay [6] can be described thus: qHTS assay to identify small molecule agonists of the endoplasmic reticulum stress response signaling pathway - cell viability counter screen (AID 1159517; calls by dose curve; further: nearly all actives have a fitted effect of over 50% in size; further: potency means the concentration at half of the fitted maximal effect). The gist of the method: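 Counter-screen wells were identical to the reporter wells. Cells were plated at 1,500 per well and dosed for 5 hr, then read for luminescence 30 min after CellTiter-Glo addition.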
The nature of assay [7]: qHTS assay to identify small molecule antagonists of the retinoid-related orphan receptor gamma (ROR-gamma) signaling pathway - cell viability counter screen (AID 1159520). Further: nearly all actives have a fitted effect of over 50% in size. Further: potency means the concentration at half of the fitted maximal effect. Put shortly:
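Tet-on ROR gamma CHO cells were given compounds for 2 hr, then doxycycline hyclate at 1 uM final, and incubated 16 hr at 37 C. Viability was measured as ATP content by CellTiter-Glo luminescence.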

Assay [8] deals with Nuclear receptor ROR-gamma (Homo sapiens) (UniProt P51449). Kind of assay: qHTS assay to identify small molecule antagonists of the retinoid-related orphan receptor gamma (ROR-gamma) signaling pathway (AID 1159521; further: nearly all actives have a fitted effect of over 50% in size; further: potency means the concentration at half of the fitted maximal effect). Put shortly:
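RORγ antagonism is scored from reduced reporter luminescence in Tet-on CHO cells. Induction used 1 uM final doxycycline hyclate for 16 h at 37 C, following a 2 h compound exposure.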

A short description of assay [9]: qHTS assay to identify small molecule agonists of the AP-1 signaling pathway - cell viability counter screen (AID 1159525; calls by dose curve; further: nearly all actives have a fitted effect of over 55% in size; further: potency means the concentration at half of the fitted maximal effect). The gist of the method:
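AP-1-bla ME-180 cells in Opti-MEM with 0.5% dialyzed FBS, compound exposure 5 h at 37 C in 15-point titration. Viability read in the same wells as ATP content by CellTiter-Glo luminescence, normalised to tetra-n-octylammonium bromide and DMSO controls.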

The target of assay [10] is Retinoic acid receptor RXR-alpha (Homo sapiens) (UniProt P19793). Kind of assay: qHTS assay to identify small molecule agonists of the RXR signaling pathway (AID 1159527; calls by dose curve; further: nearly all actives have a fitted effect of over 35% in size). Put shortly: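 qHTS of the Tox21 10K library in GeneBLAzer RXR-alpha HEK 293T cells carrying a beta-lactamase reporter […]; 16 hr treatment, 9-cis retinoic acid as agonist control, FRET read-out.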
Retinoic acid receptor RXR-alpha (Homo sapiens), sequence (P19793 whole entry, looked up): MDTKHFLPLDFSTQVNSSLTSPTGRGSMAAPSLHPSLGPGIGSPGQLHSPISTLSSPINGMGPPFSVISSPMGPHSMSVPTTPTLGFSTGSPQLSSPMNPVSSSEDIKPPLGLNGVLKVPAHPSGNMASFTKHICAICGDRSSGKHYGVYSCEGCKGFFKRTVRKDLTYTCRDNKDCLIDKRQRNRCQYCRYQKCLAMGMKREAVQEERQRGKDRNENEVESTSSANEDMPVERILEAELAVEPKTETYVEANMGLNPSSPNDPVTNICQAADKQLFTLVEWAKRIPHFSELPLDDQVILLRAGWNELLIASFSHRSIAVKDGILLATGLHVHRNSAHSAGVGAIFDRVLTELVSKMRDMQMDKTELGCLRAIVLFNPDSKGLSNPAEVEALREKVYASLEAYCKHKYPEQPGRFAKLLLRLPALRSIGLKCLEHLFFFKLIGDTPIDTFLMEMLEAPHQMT

The nature of assay [11]: qHTS assay to identify small molecule agonists of the RXR signaling pathway - cell viability counter screen (AID 1159529). Further: nearly all actives have a fitted effect of over 50% in size. Further: potency means the concentration at half of the fitted maximal effect. The gist of the method:
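Cell viability is measured by CellTiter-Glo luminescence, 30 min at room temperature, in wells already read for beta-lactamase. Engineered HEK 293T cells (RXR-alpha-UAS-bla) are dosed 16 hr at 37 C. Tetraoctyl ammonium bromide serves as positive control.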

Assay [12] is described as follows: qHTS assay to identify small molecule agonists of the estrogen related receptor (ERR) signaling pathway (AID 1224820). Put shortly: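 Quantitative HTS of the LOPAC library used NTP ERR reporter cells treated 18 h at 37 C. Signal is luminescence after One-Glo addition and a 30 min room-temperature incubation.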
Assay [13] has as its system estrogen-related receptor alpha (ERRalpha) with PGC-1alpha coactivator, human. The experiment in a line: qHTS assay to identify small molecule antagonists of the estrogen related receptor signaling pathway with the pleiotropic PPARgamma coactivator (PGC) (AID 1224821; calls by dose curve). The gist of the method:
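Quantitative HTS for antagonism: PGC/ERR cells received compounds after 6 h attachment and were incubated 18 h at 37 C, with luminescence (One-Glo) as the endpoint.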

Assay [14] can be described thus: qHTS assay to identify small molecule antagonists of the estrogen related receptor signaling pathway with the pleiotropic PPARgamma coactivator (PGC) cell viability counter screen (AID 1224822;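 further: potency means the concentration at half of the fitted maximal effect; viability read after 17.5 h compound exposure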). Put shortly:
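PGC/ERR cells were plated at 2,000 per well and allowed 6 h to settle before compound addition. Following 17.5 h at 37 C, CellTiter-Fluor reagent was added and fluorescence was read 30 min later.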

Assay [15] can be described thus: qHTS assay to identify small molecule agonists of the AP-1 signaling pathway (AID 1159526; calls by dose curve).
Assay [16] can be described thus: qHTS assay to identify small molecule antagonists of the retinoic acid receptor (RAR) signaling pathway (AID 1159552; further: nearly all actives have a fitted effect of over 50% in size; further: potency means the concentration at half of the fitted maximal effect). Put shortly:
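Quantitative HTS in C3RL4 RARE-luciferase reporter cells. Compounds were added with 1 uM (final) retinol; luminescence was read after 6 hr.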

A short description of assay [17]: qHTS assay to identify small molecule agonists of the retinoic acid receptor (RAR) signaling pathway (AID 1159553). The conditions noted are these: C3RL4 RARE luciferase reporter, agonist, 6 h; activation: at 73.3 µM (top of the series) unless noted. Put shortly:
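Reporter readout comes from luciferase under RARE control in C3RL4 cells; compound exposure lasts 6 hr at 37 C in 5% CO2, and luminescence is recorded following a 30 min room-temperature incubation with reagent.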

A short description of assay [18]: qHTS assay to identify small molecule antagonists of the retinoid acid receptor (RAR) signaling pathway - cell viability counter screen (AID 1159551). Further: nearly all actives have a fitted effect of over 35% in size. The gist of the method: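 Retinol-stimulated (1 uM final) C3RL4 cells, compound 6 h, 37 C; readout CellTiter-Glo luminescence (ATP) after 30 min RT incubation.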

For `Oc1cc(Cl)ccc1Oc1ccc(Cl)cc1Cl`, the Potency is 20 µM (active) in assay [1]; 7.08 µM (active) and 23.9 µM (active) in assay [2]; 22.4 µM (active) and inactive in [4]; 20 µM (active) in assay [6]; 31.4 µM (active) and 29.8 µM (active) in assay [7]; 15.7 µM (active) and 23.7 µM (active) in [8]. Besides, the Potency is 15.8 µM (active) in assay [9], 17.8 µM (active) in assay [11] and 38.6 µM (active) in [14]. In addition, the result in assay [3] and in assay [5] was inactive. For the same compound, the Potency entry in assay [10], in assay [12] and in assay [13] was “inactive” in each case.

As for `O=S(=O)(Oc1ccc(Cl)cc1)c1ccc(Cl)cc1`, the Potency entry in [1], in assay [2], in assay [4], in assay [6], in assay [7] and in assay [8] was “inactive” in each case. The Potency entry in assay [9], in [11], in [16] and in assay [17] was “inactive” in each case. Also, the outcome in [3], in assay [5] and in assay [15] was inactive.

As to `CCCCCCCCCCCOC(=O)c1ccccc1C(=O)OCCCCCCCCCCC`, the Potency result in assay [1], in assay [2], in assay [4], in assay [6], in assay [7] and in [8] was “inactive” in each case. Further, the Potency result in assay [9], in [10], in assay [11], in [16] and in assay [17] was “inactive” each time. Moreover, the compound was called inactive in [3], in assay [5] and in assay [15].

As for `Clc1nc(Cl)nc(Cl)n1`, the Potency result in assay [1], in assay [2], in assay [4], in assay [6], in assay [7] and in assay [8] was “inactive” in each case. In addition, the Potency result in assay [9], in assay [10] and in assay [11] was “inactive” in each case. Further, the result in assay [3], in [5] and in assay [15] was inactive.

Regarding `CCC(=O)O[C@H]1CC[C@H]2[C@@H]3CCC4=CC(=O)CC[C@]4(C)[C@H]3CC[C@]12C`, the Potency in [1] was 12.3 µM (active) and inactive; in [2], 43.6 µM (active) and inactive; in [6], 54.9 µM (active) and 21.3 µM (active); in assay [8], 48.6 µM (active) and inactive; in assay [11], 49 µM (active); in assay [16], 48.6 µM (active) and inactive. For the same compound, the result in [3], in assay [5] and in assay [15] was inactive. Besides, the Potency result in assay [4], in [7], in assay [9] and in [17] was “inactive” each time.

For `c1ccc(NNc2ccccc2)cc1`, the Potency entry in assay [1], in [2], in assay [4], in assay [6], in assay [7] and in [8] was “inactive” in each case. For the same compound, the Potency entry in assay [9], in assay [10], in [11] and in assay [16] was “inactive” throughout. Besides, the outcome in assay [3], in assay [5] and in assay [15] was inactive.

In the case of `CCN(CC)N=O`, the Potency result in assay [1], in [2], in assay [4], in assay [6], in assay [7] and in assay [8] was “inactive” throughout. In addition, the Potency entry in assay [9], in [11], in assay [18], in assay [16] and in assay [17] was “inactive” each time. Besides, the result in assay [3], in [5] and in assay [15] was inactive.

Turning to `Brc1ccc(Oc2cc(Br)c(Br)cc2Br)c(Br)c1`, the Potency entry in assay [1], in [2], in assay [4], in [6], in assay [7] and in assay [8] was “inactive” each time. Further, the Potency result in assay [9], in assay [10], in assay [16] and in assay [17] was “inactive” in each case. For the same compound, the compound was classed as inactive in assay [3], in assay [5] and in assay [15]. Further, in assay [11], the Potency was 17.4 µM (active).

Turning to `CC(C)c1ccc(CO)cc1`, the Potency result in [1], in assay [2], in [4], in assay [6], in assay [7] and in assay [8] was “inactive” in each case. In addition, the Potency entry in assay [9], in assay [10], in assay [11], in assay [16] and in assay [17] was “inactive” in each case. For the same compound, the compound was classed as inactive in assay [3], in assay [5] and in assay [15].
